Reference: PubChem BioAssay AID1159580 (chemical genetic matrix, 2015)
Values joined by “and” are separate entries in the source; they are usually repeats but may differ in a detail not shown here. Equal values may be shown once. Among all 5,500 compounds or so, about 2,000 (36%) were called active. About 18% were inconclusive and are not listed. Rule as the data show it: active = normalized growth mostly below about 0.91 (no sharp cut-off); inconclusive = no clear call, values can overlap the other calls; inactive = mostly above about 0.92. Some of the results follow.

Experiment: chemical genetic growth profiling, strain panel (AID 1159580);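 also: tested at 20 µM; growth read once vehicle control cultures reached saturation at 30 °C; 1 = growth at the plate median or of vehicle wells; lower values mean less growth of the strain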
Settings: S. cerevisiae deletion strains, growth OD

Measured: normalized growth

Cn1cnc2c1c(=O)[nH]c(=O)n2C
inactive: locus YAL013W, strain DEP1, stronger effect = lower value 1.01 | locus YAL021C, strain ccr4, stronger effect = lower value 0.952 | locus YAL026C, strain drs2, stronger effect = lower value 0.989 | locus YAL030W, strain snc1, stronger effect = lower value 0.985 | locus YAL040C, strain CLN3, stronger effect = lower value 0.992 | locus YBL061C, strain skt5, stronger effect = lower value 0.985 | locus YBR009C, strain hhf1, stronger effect = lower value 0.997 | locus YBR021W, strain FUR4, stronger effect = lower value 0.991 | locus YBR023C, strain chs3, stronger effect = lower value 1 | locus YBR171W, strain sec66, stronger effect = lower value 0.99 | locus YBR229C, strain ROT2, stronger effect = lower value 1.01 | locus YBR231C, strain swc5, stronger effect = lower value 0.985 | locus YBR279W, strain paf1, stronger effect = lower value 0.997 | locus YCL011C, strain gbp2, stronger effect = lower value 0.978 | locus YCL016C, strain dcc1, stronger effect = lower value 0.993 | locus YCL029C, strain bik1, stronger effect = lower value 1.03 | locus YCL061C, strain MRC1 (second series), stronger effect = lower value 1.01 | locus YCL061C, strain MRC1, stronger effect = lower value 0.984 | locus YCL069W, strain vba3, stronger effect = lower value 0.983 | locus YCR088W, strain abp1, stronger effect = lower value 0.991 | locus YDL005C, strain med2, stronger effect = lower value 0.989 | locus YDL035C, strain GPR1, stronger effect = lower value 1.01 | locus YDL040C, strain nat1, stronger effect = lower value 0.992 | locus YDL074C, strain BRE1, stronger effect = lower value 1.02 | locus YDL101C, strain DUN1, stronger effect = lower value 1.02 | locus YDL134C, strain PPH21, stronger effect = lower value 1.01 | locus YDL185W, strain tfp1, stronger effect = lower value 1.01 | locus YDL192W, strain arf1, stronger effect = lower value 1.01 | locus YDR001C, strain nth1, stronger effect = lower value 0.984 | locus YDR069C, strain doa4, stronger effect = lower value 0.959 | locus YDR101C, strain arx1, stronger effect = lower value 1.01 | locus YDR137W, strain rgp1, stronger effect = lower value 1.03 | locus YDR150W, strain NUM1, stronger effect = lower value 1.01 | locus YDR159W, strain sac3, stronger effect = lower value 0.973 | locus YDR162C, strain NBP2, stronger effect = lower value 1.01 | locus YDR195W, strain ref2 0.944 | locus YDR297W, strain sur2, stronger effect = lower value 0.991 | locus YDR318W, strain mcm21, stronger effect = lower value 1.03 | locus YDR334W, strain swr1, stronger effect = lower value 0.98 | locus YDR335W, strain msn5, stronger effect = lower value 0.976 | locus YDR363W, strain ESC2, stronger effect = lower value 0.998 | locus YDR388W, stronger effect = lower value 1.01 | locus YDR392W, strain spt3, stronger effect = lower value 0.993 | locus YDR502C, strain sam2, stronger effect = lower value 1 | locus YEL003W, strain gim4, stronger effect = lower value 0.988 | locus YEL037C, strain rad23, stronger effect = lower value 0.993 | locus YEL061C, strain CIN8 (second series), stronger effect = lower value 0.974 | locus YEL061C, strain CIN8, stronger effect = lower value 1.01 | locus YER002W, strain NOP16, stronger effect = lower value 1.04 | locus YER015W, strain faa2, stronger effect = lower value 0.981 | locus YER016W, strain bim1, stronger effect = lower value 0.991 | locus YER110C, stronger effect = lower value 1.01 | locus YER111C, strain swi4, stronger effect = lower value 0.985 | locus YER155C, strain BEM2 (second series), stronger effect = lower value 1 | locus YER155C, strain BEM2, stronger effect = lower value 1.01 | locus YER167W, strain BCK2, stronger effect = lower value 1.01 | locus YFR010W, strain ubp6, stronger effect = lower value 0.971 | locus YGL078C, strain dbp3, stronger effect = lower value 1.01 | locus YGL086W, strain mad1, stronger effect = lower value 1 | locus YGL167C, strain pmr1, stronger effect = lower value 0.976 | locus YGL173C, strain kem1, stronger effect = lower value 0.988 | locus YGL227W, strain vid30, stronger effect = lower value 0.994 | locus YGL240W, strain doc1, stronger effect = lower value 0.966 | locus YGL248W, strain PDE1, stronger effect = lower value 1.01 | locus YGL253W, strain hxk2, stronger effect = lower value 0.99 | locus YGR078C, strain PAC10, stronger effect = lower value 1.01 | locus YGR135W, strain pre9, stronger effect = lower value 1.02 | locus YGR229C, strain SMI1, stronger effect = lower value 1.02 and 1.05 | locus YGR252W, strain gcn5, stronger effect = lower value 1.01 | locus YHR013C, strain ard1, stronger effect = lower value 0.961 | locus YHR027C, strain rpn1, stronger effect = lower value 0.972 | locus YHR030C, strain SLT2, stronger effect = lower value 1.01 and 0.97 | locus YHR079C, strain IRE1 (second series), stronger effect = lower value 1.02 | locus YHR079C, strain IRE1, stronger effect = lower value 0.996 | locus YHR094C, strain hxt1, stronger effect = lower value 1.01 | locus YHR129C, strain ARP1, stronger effect = lower value 1.01 | locus YHR142W, strain chs7, stronger effect = lower value 0.999 | locus YHR200W, strain rpn10, stronger effect = lower value 1 | locus YIL066C, strain RNR3, stronger effect = lower value 1.02 | locus YIL073C, strain SPO22, stronger effect = lower value 1.05 | locus YIL125W, strain kgd1, stronger effect = lower value 1.01 | locus YIR030C, strain dcg1, stronger effect = lower value 1.01 | locus YJL092W, strain hpr5, stronger effect = lower value 0.989 | locus YJL095W, strain BCK1 (second series), stronger effect = lower value 0.996 | locus YJL095W, strain BCK1, stronger effect = lower value 1.03 and 0.985 | locus YJL115W, strain asf1, stronger effect = lower value 0.976 | locus YJL129C, strain trk1, stronger effect = lower value 0.963 | locus YJL134W, strain LCB3, stronger effect = lower value 1.01 | locus YJL154C, strain vps35, stronger effect = lower value 0.995 | locus YJL164C, strain tpk1, stronger effect = lower value 0.978 | locus YJL166W, strain qcr8, stronger effect = lower value 0.992 | locus YJL168C, strain set2, stronger effect = lower value 1.01 | locus YJL187C, strain SWE1 (second series), stronger effect = lower value 1.03 | locus YJL187C, strain SWE1, stronger effect = lower value 0.983 | locus YJR043C, strain POL32, stronger effect = lower value 1.01 | locus YJR066W, strain TOR1, stronger effect = lower value 0.963
